We go through 30 compounds from PubChem BioAssay (NCATS).

Values joined by “and” are separate entries in the source; they are usually repeats but may differ in a detail not shown here. Equal values may be shown once. Inconclusive results are not listed. A number with no mark means an inactive call. Active and inactive are the calls of the source. The call rests on the fitted dose curve; in most records, active means well fitted curve in the direction sought with a large enough effect; inconclusive means small, poorly fitted or top-dose-only effect, or another doubt; inactive means no such curve, though single readings can be large; an effect the other way counts as inactive or inconclusive. Where a SMILES comes first, the peptide text is derived from it. Bridges are numbered along the chain shown (N, C = ends). [ ]: non-standard residue; d: D form. The star is where a group is joined. ξ: configuration not given here. d(aThr) = C[C@@H](O)[C@@H](N)C(=O)O; ξThr(3R) = C[C@@H](O)C(N)C(=O)O; X3 = CC[C@@H](C)CCCCC(=O)*; dDab = NCC[C@@H](N)C(=O)O

A short description of experiment [1]: qHTS Assay for Identifying Gametocytocidal Compounds (AID 743244).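 On max response: actives lower the fluorescent signal which means gametocytes are killed.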 To be noted: P. falciparum 3D7 stage III-V gametocytes, alamarBlue, 72 h; max response: active compounds read low. The method in brief:
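Stage III-V P. falciparum 3D7 gametocytes, 20,000 per well, were exposed to compounds for 72 h at 37C, 5% CO2. AlamarBlue was then added for 24 h and viability was read as fluorescence at Ex 525/Em 598 nm.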

Experiment [2] in a line: qHTS assay to identify small molecule inhibitors of chordoma cells - UCH-1 (AID 1259355). Further: nearly all actives have a fitted effect of over 55% in size. On Potency: series mostly up to about 46 µM. The method, boiled down:
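Screening used approved and investigational drugs in 15-point titration against 800 seeded cells per well. A fixed combination of auranofin with camptothecin, doxorubicin, rubitecan and topotecan followed compound addition, and growth was scored by CellTiter-Glo after 48hr.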
A general note: In qHTS, concentration-response curves come from the screen itself.

A short description of experiment [3]: qHTS assay to identify small molecule inhibitors of chordoma cells - UCH-2 (AID 1259356).
On the % scale 0 is the no-effect control and ±100 the full control effect; potency means the concentration at half of the fitted maximal effect.

As for `O=[N+]([O-])O[C@@H]1CO[C@H]2[C@@H]1OC[C@@H]2O`, in experiment [1], the max response is 5.11%. For the same compound, the Potency entry in experiment [2] and in experiment [3] was “inactive” throughout.
In the case of `O=C(O)[C@H]1CN(C/C=C/P(=O)(O)O)CCN1`, the max response in experiment [1] was 12.3%. The Potency result in experiment [2] and in experiment [3] was “inactive” each time.
Turning to `Cc1cc(-c2ccc(N=Nc3ccc4c(S(=O)(=O)O)cc(S(=O)(=O)O)c(N)c4c3O)c(C)c2)ccc1N=Nc1ccc2c(S(=O)(=O)O)cc(S(=O)(=O)O)c(N)c2c1O`, the max response in experiment [1] was 18.4% and 0.953%. The Potency result in experiment [2] and in experiment [3] was “inactive” throughout.
`CCN(CC)C(=O)c1cccnc1`: the max response in experiment [1] is -8.37%. Also, the Potency result in experiment [2] and in experiment [3] was “inactive” each time.
As to `C[C@H]1O[C@@H](O[C@H]2[C@@H](O)C[C@H](O[C@H]3[C@@H](O)C[C@H](O[C@H]4CC[C@@]5(C)[C@H](CC[C@@H]6[C@@H]5C[C@@H](O)[C@]5(C)[C@@H](C7=CC(=O)OC7)CC[C@]65O)C4)O[C@@H]3C)O[C@@H]2C)C[C@H](O)[C@@H]1O`, the max response in experiment [1] is -13.6%. The Potency in experiment [2] is 355 nM (active); in experiment [3] it was 116 nM (active).
For `CCN(CC)CCOc1ccc2nc(N(C)C)sc2c1` the same measures were -4.7%, “inactive” and “inactive”.
For `N[C@H](CC(=O)O)C(=O)O` the same measures were 2.16%, “inactive” and “inactive”.
As for `O=C(O)C1=C(CSc2nnnn2CS(=O)(=O)O)CS[C@@H]2[C@H](NC(=O)[C@H](O)c3ccccc3)C(=O)N12`, the max response in experiment [1] was -5.8%. The Potency entry in experiment [2] and in experiment [3] was “inactive” in each case.
As to `C=CC1=C(C(=O)O)N2C(=O)[C@@H](NC(=O)/C(=N\O)c3csc(N)n3)[C@H]2SC1` (stereo in doubt), the max response in experiment [1] was 1.2% and 8.54%. In addition, the Potency entry in experiment [2] and in experiment [3] was “inactive” each time.
In the case of `CC(=O)Oc1cccc(C(=O)O)c1OC(C)=O`, in experiment [1], the max response is 10.1%. Also, the Potency entry in experiment [2] and in experiment [3] was “inactive” throughout.
For the compound `CCN(CC)CCCC(C)Nc1cc(/C=C/c2ccccc2Cl)nc2cc(Cl)ccc12` (stereo not given), the Potency in experiment [1] is 11200 nM (active). In addition, the Potency result in experiment [2] and in experiment [3] was “inactive” in each case.
Take `CC(CN1c2ccccc2Sc2cccnc21)N(C)C` (stereo not given): in experiment [1], the max response was 4.99%. Further, the Potency entry in experiment [2] and in experiment [3] was “inactive” throughout.
On to `O=C(CCCN1CCC(C(=O)c2ccc(F)cc2)CC1)c1ccc(F)cc1`, for which the max response in experiment [1] is 18.4%. In addition, the Potency entry in experiment [2] and in experiment [3] was “inactive” throughout.
Take `CN1C(=O)C[C@@H](C(=O)N[C@@H](Cc2cnc[nH]2)C(=O)N2CCC[C@H]2C(N)=O)NC1=O`: the max response in experiment [1] was 5.88%. Besides, the Potency result in experiment [2] and in experiment [3] was “inactive” throughout.
`O=C(O)c1cc(O)c2c(c1)[C@H]([C@H]1c3cc(C(=O)O)cc(O)c3C(=O)c3c(O[C@@H]4O[C@H](CO)[C@@H](O)[C@H](O)[C@H]4O)cccc31)c1cccc(O[C@@H]3O[C@H](CO)[C@@H](O)[C@H](O)[C@H]3O)c1C2=O`: the max response in experiment [1] was -8.85%. Moreover, the Potency result in experiment [2] and in experiment [3] was “inactive” each time.
With `CC1CCCCN1CCCOC(=O)c1ccccc1` (stereo not given), the max response in experiment [1] is 6.88%. The Potency entry in experiment [2] and in experiment [3] was “inactive” throughout.
On to `O=C(O)CN(CC(=O)O)CC1=CC2C(=CC1=O)Oc1cc(O)c(CN(CC(=O)O)CC(=O)O)cc1C21OC(=O)c2ccccc21` (stereo not given), for which the max response in experiment [1] is 5.31%. Besides, the Potency entry in experiment [2] and in experiment [3] was “inactive” throughout.
For `CC[C@@H](C)CCCCC(=O)N[C@H](CCN)C(=O)N[C@@H](C(=O)N[C@H](CCN)C(=O)N[C@@H]1CCNC(=O)C([C@@H](C)O)NC(=O)[C@@H](CCN)NC(=O)[C@@H](CCN)NC(=O)[C@@H](CC(C)C)NC(=O)[C@@H](Cc2ccccc2)NC(=O)[C@@H](CCN)NC1=O)[C@@H](C)O` (stereo partly drawn) (X3-[dDab][d(aThr)][dDab][dDab][dDab][dF][dL][dDab][dDab][ξThr(3R)]; lactam 4-C), the max response in experiment [1] was 13.9%. Further, the Potency entry in experiment [2] and in experiment [3] was “inactive” throughout.
Take `CCc1cn([C@H]2C[C@H](O)[C@@H](CO)O2)c(=O)[nH]c1=O`: the max response in experiment [1] was 16.3%. Further, the Potency result in experiment [2] and in experiment [3] was “inactive” throughout.
As for `Cn1nnnc1SCC1=C(C(=O)O)N2C(=O)[C@@H](NC(=O)[C@H](O)c3ccccc3)[C@H]2SC1`, the max response in experiment [1] was -1.19%. Besides, the Potency result in experiment [2] and in experiment [3] was “inactive” throughout.
On to `NCC[C@H](O)C(=O)N[C@@H]1C[C@H](N)[C@@H](O[C@H]2O[C@H](CN)[C@@H](O)[C@H](O)[C@H]2O)[C@H](O)[C@H]1O[C@H]1O[C@H](CO)[C@@H](O)[C@H](N)[C@H]1O`, for which, in experiment [1], the max response is -2.69%. The Potency entry in experiment [2] and in experiment [3] was “inactive” throughout.
Take `CCCCCCCCCCCCCCCCCC[N+](C)(C)CCC[Si](OC)(OC)OC`: the max response in experiment [1] was -8.48%. The Potency result in experiment [2] and in experiment [3] was “inactive” throughout.
`CC(=O)N[C@@H](C=O)[C@@H](O)[C@H](O)[C@H](O)CO`: in experiment [1], the max response was 11.4%. The Potency result in experiment [2] and in experiment [3] was “inactive” throughout.
With `C[Se]CC[C@H](N)C(=O)O`, in experiment [1], the max response was 8.55%. Further, the Potency entry in experiment [2] and in experiment [3] was “inactive” each time.
In the case of `CNC(=O)OCc1cccc(COC(=O)NC)n1`, the max response in experiment [1] is 8.67%. The Potency result in experiment [2] and in experiment [3] was “inactive” in each case.
For `CC(C)[C@H](N)C(=O)OCC(CO)OCn1cnc2c(=O)[nH]c(N)nc21` (stereo not given in full), in experiment [1], the max response was -1.87%. The Potency entry in experiment [2] and in experiment [3] was “inactive” throughout.
Take `CN1C(=O)OC(C)(C)C1=O`: in experiment [1], the max response was 8.47%. The Potency result in experiment [2] and in experiment [3] was “inactive” in each case.
`Nc1nc(NC2CC2)c2ncn([C@@H]3C=C[C@@H](CO)C3)c2n1`: in experiment [1], the max response is 15.8%. Moreover, the Potency entry in experiment [2] and in experiment [3] was “inactive” in each case.
In the case of `NC(N)=NCC1COC2(CCCCC2)O1` (stereo not given), the max response in experiment [1] was 9.74%. For the same compound, the Potency result in experiment [2] and in experiment [3] was “inactive” throughout.
As to `COc1ccc(C[C@H](C)NC[C@@H](O)c2ccc(O)c(NC=O)c2)cc1`, the max response in experiment [1] was -5.27%. Further, the Potency entry in experiment [2] and in experiment [3] was “inactive” throughout.
